Sampled rows, rich in hits. Any-hit rate of the full collection: about 6%.
VDR inh: blocks the human vitamin D receptor; P11473; 400,000 compounds, 0.93% hits; VDR-SRC2-3 peptide fluorescence polarization, 2 h; AID 504847; Potency, µM, for the others: max response, negative = inhibition, hits mostly inhibitors
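After 23 nl compound addition and a short centrifugation, plates sat for 2 hours at ambient temperature; polarization of fluorescence then indicated loss of VDR binding to peptide SRC2-3.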
PLK1 PBD inh: blocks phosphopeptide binding to human PLK1 polo-box domain; P53350; Plk1 PBD binding of FITC phosphopeptide, fluorescence polarization; Potency, µM, for inactives: max response, negative = inhibition, hits mostly inhibitors; 360,000 compounds, 2.8% hits; AID 720504; also: series mostly up to about 57 µM; nearly all actives have a fitted effect of over 65% in size
Target sequence (P53350 whole entry, looked up, the tested form may be a part): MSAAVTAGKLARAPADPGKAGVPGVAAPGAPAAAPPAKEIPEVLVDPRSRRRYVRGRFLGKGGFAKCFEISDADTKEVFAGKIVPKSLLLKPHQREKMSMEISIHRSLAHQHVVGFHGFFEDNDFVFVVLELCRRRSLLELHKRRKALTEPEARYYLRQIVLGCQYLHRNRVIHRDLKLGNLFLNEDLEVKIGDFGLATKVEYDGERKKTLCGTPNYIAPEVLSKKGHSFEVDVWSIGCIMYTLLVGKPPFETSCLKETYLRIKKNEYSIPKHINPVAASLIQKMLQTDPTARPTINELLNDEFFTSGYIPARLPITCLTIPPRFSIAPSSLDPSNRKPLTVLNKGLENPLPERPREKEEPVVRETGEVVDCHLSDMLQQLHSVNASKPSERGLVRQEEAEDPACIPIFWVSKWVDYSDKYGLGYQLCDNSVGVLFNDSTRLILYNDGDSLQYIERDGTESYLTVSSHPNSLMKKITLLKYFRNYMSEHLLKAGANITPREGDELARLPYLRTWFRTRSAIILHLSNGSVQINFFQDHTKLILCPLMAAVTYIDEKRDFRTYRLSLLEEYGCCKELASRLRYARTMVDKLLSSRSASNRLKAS
Tau ThT inhib: inhibitors of human tau fibril formation, thioflavin T binding; P10636; recombinant tau K18 P301L, heparin-induced fibrillization, ThT fluorescence; Potency, µM (titrated, usually from 57.4 µM), for the others: top-dose activity, negative = inhibition, hits mostly inhibitors; 270,000 compounds, 2.1% hits; AID 1460; also: nearly all actives have a fitted effect of over 55% in size
Target sequence (P10636 561-689 P618L limits assumed): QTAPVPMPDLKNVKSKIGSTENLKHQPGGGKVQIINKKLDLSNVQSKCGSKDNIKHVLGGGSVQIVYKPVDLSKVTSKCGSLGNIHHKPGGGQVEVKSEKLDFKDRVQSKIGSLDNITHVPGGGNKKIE
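Heparin-induced (20 uM) aggregation of recombinant human K18 P301L tau, 15 uM unlabeled with 0.24 uM labeled, pH 7 acetate buffer, 6 hr at 37 C with compound. Fibrils quantified by 30 uM ThT fluorescence after 1 hr ambient incubation.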
Sfp PPTase inh: inhibitors of Bacillus subtilis Sfp phosphopantetheinyl transferase; Q9F4F7; Biochemical Sfp PPTase activity, qHTS; Potency, µM, for inactives: largest response in the series, negative = inhibition, most hits filed as inhibitors; 310,000 compounds, 3.5% hits;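 also: the enzyme is Sfp with the accession as filed and its product quenches rhodamine fluorescence; 0% = enzyme reaction without inhibitor and -100% = no enzyme wells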
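Buffer: 50 mM Hepes-Na pH 7.6, 10 mM MgCl2, 0.01% Nonidet P-40, 0.01% BSA. Enzyme 15 nM, pre-exposed to compound 15 min; substrates then added and fluorescence change tracked over 30 min.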
Tau fibril FP: inhibitors of human tau fibril formation; AID 1468; Potency, µM (highest dose often 57.7 µM), inactives show at the highest dose activity, negative = inhibition, actives largely listed as inhibitors; 280,000 compounds, 0.39% hits; K18 P301L tau heparin fibrillization, Alexa594 FP, 6 h; P10636; also: nearly all actives have a fitted effect of over 55% in size
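Heparin (20 uM) drove fibril formation of recombinant tau K18 P301L, 15 uM unlabeled with 0.24 uM Alexa 594 label, for 6 hr at 37 C in 100 mM sodium acetate pH 7. Fluorescence polarization (555/632 nm) read 1 hr after 30 uM ThT.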
Tau fluor cs: counter-screen for tau fibril formation inhibitors. tau K18 P301L Alexa594 fluorescence, heparin fibrillization. Potency, µM (series often up to 57.7 µM), without a hit: at the top dose activity change, negative = decrease. 280,000 compounds, 0.93% hits. AID 1463; also: nearly all actives have a fitted effect of over 55% in size
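Human tau K18 P301L (15 uM unlabeled, 0.24 uM Alexa 594-labeled) in 100 mM sodium acetate pH 7 with 20 uM heparin, 6 hr at 37 C. ThT 30 uM added, 1 hr ambient; Alexa 594 FP and total fluorescence read at 555/632 nm.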
An asterisk follows results filed as active; [ ] = remark or other dose. Calls follow the shape of the dose curve; as a rule, active = well fitted curve in the direction sought with a large enough effect; inconclusive = small, poorly fitted or top-dose-only effect, or another doubt; inactive = no such curve, though single readings can be large; an effect the other way counts as inactive or inconclusive. Unless noted, % is scaled to controls: 0 for no effect and ±100 for the full control effect; potency is read from the fitted curve at half-maximal effect.

What do the screens show for `CCCN(CCC)CC(O)Cn1cc(/C=C/C(=O)c2ccc(C)cc2)c2ccccc21` (stereo not drawn)?
VDR inh: -1.3%; Tau ThT inhib: 17.8µM*; Tau fibril FP: -12.3%; Tau fluor cs: inconclusive

How did O=C1CCC=C1[C@@H](O)CCc1ccccc1 do in these assays?
Tau ThT inhib: -4.7%[11.5 µM]; Sfp PPTase inh: 2.9%; Tau fibril FP: -3.4%[11.6 µM]; Tau fluor cs: -4.8%[11.6 µM]

How did C=CCOc1cccc(/C=C\c2nc(O)c([N+](=O)[O-])c(=O)[nH]2)c1 do in these assays?
VDR inh: 14.1µM*; PLK1 PBD inh: -7.3%; Sfp PPTase inh: -4.2%

What do the screens show for `Cc1ccccc1Oc1cc(NC(=O)Cn2cnc([N+](=O)[O-])c2)cc([N+](=O)[O-])c1`?
VDR inh: 1.4%; PLK1 PBD inh: -2.2%; Tau ThT inhib: inconclusive; Sfp PPTase inh: -3.7%; Tau fibril FP: inconclusive; Tau fluor cs: 12.6µM*[quencher]

How did CCCOC(=O)c1ccc(NC(=O)Cc2csc(C)n2)cc1 do in these assays?
VDR inh: -0.6%; Tau ThT inhib: -6.4%; Tau fibril FP: -1.2%; Tau fluor cs: -11.8%

Results for CN(c1ccccc1)S(=O)(=O)c1nnc(NC(=O)c2ccccc2)s1 ?
VDR inh: 10.2%; Tau ThT inhib: inconclusive; Tau fibril FP: -0.5%; Tau fluor cs: -9.9%

Results for Cc1[nH]n(-c2ccccc2)c(=O)c1C(c1cc(Cl)ccc1O)c1c(C)[nH]n(-c2ccccc2)c1=O ?
VDR inh: inconclusive; Tau ThT inhib: -10.4%; Tau fibril FP: -0.7%; Tau fluor cs: -15.8%

What do the screens show for `O=C(O)c1cc(-c2ccc(-c3c(-c4ccc5c(c4)OCO5)noc3-c3ccsc3)cc2)nc2ccccc12`?
VDR inh: inconclusive; PLK1 PBD inh: 16.8µM*; Sfp PPTase inh: -7.4%

How did COc1ccc(OC)c(-c2nnc3n(Cc4ccc(C)cc4)c(=O)c4ccccc4n23)c1 do in these assays?
VDR inh: 1.3%; Tau ThT inhib: -11.2%; Tau fibril FP: -3.4%; Tau fluor cs: -13.1%

What do the screens show for `COc1cc([N+](=O)[O-])ccc1-c1ccc(/C=N\n2cnnc2)o1`?
VDR inh: -9.8%; PLK1 PBD inh: -22.5%; Sfp PPTase inh: -22.7%

How did CC(C)(C)c1ccc(/C=N/NC(=S)NCc2ccccc2)cc1 do in these assays?
VDR inh: 11.8%; PLK1 PBD inh: -3.9%; Tau ThT inhib: -0.4%; Sfp PPTase inh: 13.7%; Tau fibril FP: inconclusive; Tau fluor cs: -11.4%

What do the screens show for `CCc1c(C(C)S(=O)(=O)c2ccc(C)cc2)[nH]c(=O)n1-c1ccc(C)cc1` (stereo not drawn)?
VDR inh: inconclusive; PLK1 PBD inh: 26.7µM*; Tau ThT inhib: inconclusive; Sfp PPTase inh: 56.2µM*; Tau fibril FP: -2.9%; Tau fluor cs: -15.1%

How did CSCC[C@H](NC(=O)[C@H](CC(C)C)NC(=O)[C@H](Cc1c[nH]c2ccccc12)NC(=O)[C@H](CCC(N)=O)NC(=O)[C@@H](NC(=O)[C@H](Cc1ccccc1)NC(=O)[C@H](CC(=O)O)NC(=O)[C@H](CCC(N)=O)NC(=O)[C@H](C)NC(=O)[C@H](CCCNC(=N)N)NC(=O)[C@H](CCCNC(=N)N)NC(=O)[C@H](CO)NC(=O)[C@H](CC(=O)O)NC(=O)[C@H](CC(C)C)NC(=O)[C@H](Cc1ccc(O)cc1)NC(=O)[C@H](CCCCN)NC(=O)[C@H](CO)NC(=O)[C@H](Cc1ccc(O)cc1)NC(=O)[C@H](CC(=O)O)NC(=O)[C@H](CO)NC(=O)[C@@H](NC(=O)[C@H](Cc1ccccc1)NC(=O)[C@@H](NC(=O)CNC(=O)[C@H](CCC(N)=O)NC(=O)[C@H](CO)NC(=O)[C@@H](N)Cc1cnc[nH]1)[C@@H](C)O)[C@@H](C)O)C(C)C)C(=O)N[C@@H](CC(N)=O)C(=O)N[C@H](C(=O)O)[C@@H](C)O do in these assays?
VDR inh: 2.9%; Sfp PPTase inh: 7.9%

Results for CCN(CC)c1ccc(/C=N\NC(=O)c2cccc3cc[nH]c23)cc1 ?
VDR inh: 5.1%; PLK1 PBD inh: 8.7%; Tau ThT inhib: 6.31µM*; Sfp PPTase inh: 4.7%; Tau fibril FP: -4.0%; Tau fluor cs: 14.1µM*[quencher]

Results for O=C1CCCN2N=C(SCC(=O)Nc3ccc([N+](=O)[O-])cc3)SC2=N1 ?
VDR inh: inconclusive; PLK1 PBD inh: 37.7µM*; Sfp PPTase inh: 0.0%

What do the screens show for `CC1CCC2(CC1)NC(=O)N(CC(=O)c1cn(CCC#N)c3ccccc13)C2=O` (stereo not drawn)?
VDR inh: -14.5%; PLK1 PBD inh: -0.4%; Tau ThT inhib: -2.0%; Sfp PPTase inh: 13.5%; Tau fibril FP: 1.5%; Tau fluor cs: -1.6%

Results for Cc1cc(C(=O)N/N=C/c2c(C)[nH]c3ccccc23)n[nH]1 ?
VDR inh: 4.6%; PLK1 PBD inh: 4.7%; Sfp PPTase inh: 11.2%; Tau fibril FP: inconclusive; Tau fluor cs: inconclusive

Results for O=C1c2ccccc2C(=O)N1CCC(c1ccc(F)cc1)c1ccco1 (stereo not drawn) ?
VDR inh: -21.0%; PLK1 PBD inh: -23.0%; Tau ThT inhib: -14.9%; Sfp PPTase inh: 14.1µM*; Tau fibril FP: 6.6%; Tau fluor cs: -0.1%

What do the screens show for `COc1ccc(Oc2ncc3nc(-c4ccc(F)cc4)c(=O)n(Cc4cccs4)c3n2)cc1`?
VDR inh: -7.0%; Sfp PPTase inh: 6.3%

Results for COc1ccccc1C(=O)NCCNC(=O)c1ccco1 ?
VDR inh: 4.4%; PLK1 PBD inh: 26.7µM*; Tau ThT inhib: -3.9%; Sfp PPTase inh: 6.9%; Tau fibril FP: 6.6%; Tau fluor cs: 1.0%

What do the screens show for `CCC1C(=O)C(C)(C)C(=O)OC1c1ccc([N+](=O)[O-])cc1` (stereo not drawn)?
VDR inh: -2.9%; PLK1 PBD inh: -14.6%; Sfp PPTase inh: -29.5%

Results for CC1(c2ccccc2)CC(c2ccccc2)=C(C#N)C(=O)N1 (stereo not drawn) ?
VDR inh: -0.9%; PLK1 PBD inh: 3.0%

What do the screens show for `O=C(Cc1cccs1)Nc1cccc([N+](=O)[O-])c1`?
VDR inh: 7.1%; PLK1 PBD inh: -25.1%; Tau ThT inhib: -17.5%; Sfp PPTase inh: -5.3%; Tau fibril FP: 0.0%; Tau fluor cs: -16.5%

Results for CCCCN=c1scc(-c2ccc3c(c2)NC(=O)CO3)n1N=C1CCCC1 ?
VDR inh: -13.3%; PLK1 PBD inh: 16.8µM*; Tau ThT inhib: inconclusive; Sfp PPTase inh: 7.2%; Tau fibril FP: 16.6%; Tau fluor cs: inconclusive

What do the screens show for `COc1cc(-c2nc(SCC(=O)Nc3ccc4c(c3)OCO4)c(-c3ccccc3)[nH]2)cc(OC)c1OC`?
VDR inh: 29.9%; Tau ThT inhib: inconclusive; Tau fibril FP: 2.0%; Tau fluor cs: 5.62µM*[quencher]

Screens as filed in PubChem BioAssay.
